Screening results: PubChem BioAssay, National Center for Advancing Translational Sciences (NCATS)
This is a sample that favours compounds with a hit; in the whole collection about 10% have one here.
CtBP-E1A inh = CtBP/E1A binding inhibition. actives 0.49% (n = 340,000). activity change, % (no concentration beside the values). AlphaScreen GST-E1A/His-CtBP binding, 1536-well; active compounds read low; in the data active = activity change below about -65%; inconclusive = mostly about -30% to -63%; note: % is set by controls: 0 for no effect and ±100 for the full control effect
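In 5 uL wells, 23 nL compound meets equimolar GST-E1A and His-CtBP (5X stock 125 nM each) for 2 h, 37 °C. Beads (5X, 50 ug/mL) then 1 h, 37 °C, dark.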
HP1b binding inh = HP1-beta chromodomain-methylated histone interaction inhibition | AlphaScreen HP1-beta / biotin-H3K9me3 peptide binding | Potency, µM (titrated, usually from 114 µM), for the others: top-dose activity change, negative = inhibition, actives largely listed as inhibitors | actives 0.56% (n = 390,000); note: potency is the fitted concentration of half-maximal effect; nearly all actives have a fitted effect of over 70% in size
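AlphaScreen: HP1-beta (50 nM) preformed 30 min with biotin-H3(1-18)K9me3 peptide (50 nM) in PBS pH 7.4, 0.01% Tween-20. Compound added for 30 min at RT, then streptavidin donor/nickel chelate acceptor beads (10 ug/mL) for 30 min.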
G9a inh = inhibitors of human histone lysine methyltransferase G9a | Q96KQ7 | Potency, µM (titrated, usually from 102 µM), for the others: at the highest dose activity, negative = inhibition, most hits filed as inhibitors | actives 8.8% (n = 350,000) | G9a H3K9 monomethylation, AlphaScreen, 2 h; note: potency is the fitted concentration of half-maximal effect; % is set by controls: 0 for no effect and ±100 for the full control effect; nearly all actives have a fitted effect of over 75% in size
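AlphaScreen detection with an anti-monomethyl H3K9 antibody quantified product after a 2 h room-temperature reaction containing 500 nM biotinylated H3K9 peptide, 20 µM SAM and 20 nM enzyme, which had been preincubated 15 min with compound.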
Six1-Eya2 inh = inhibitors of human Six1/Eya2 interaction. Q15475+O00167. AlphaScreen GST-Six1/His-Eya2 binding, biochemical; active compounds read low. activity change, % (concentration not given with the values). actives 0.56% (n = 360,000). AID 651725; in the data active = activity change below about -65%; inconclusive = mostly about -30% to -63%; note: % is set by controls: 0 for no effect and ±100 for the full control effect
Target sequence (O00167 whole entry, looked up): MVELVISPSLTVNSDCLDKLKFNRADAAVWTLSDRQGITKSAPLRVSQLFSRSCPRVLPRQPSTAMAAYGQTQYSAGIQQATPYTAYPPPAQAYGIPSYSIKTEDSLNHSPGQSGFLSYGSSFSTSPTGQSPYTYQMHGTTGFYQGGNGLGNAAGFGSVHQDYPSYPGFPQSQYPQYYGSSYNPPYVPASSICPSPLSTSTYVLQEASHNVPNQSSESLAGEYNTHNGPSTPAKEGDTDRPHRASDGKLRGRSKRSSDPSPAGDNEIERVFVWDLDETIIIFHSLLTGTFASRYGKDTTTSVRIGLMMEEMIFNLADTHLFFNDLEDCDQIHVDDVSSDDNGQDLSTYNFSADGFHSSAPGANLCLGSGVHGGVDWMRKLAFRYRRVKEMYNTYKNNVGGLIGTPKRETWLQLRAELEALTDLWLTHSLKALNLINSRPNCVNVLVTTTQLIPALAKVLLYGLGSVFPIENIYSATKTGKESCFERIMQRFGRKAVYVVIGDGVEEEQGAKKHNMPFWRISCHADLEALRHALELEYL
Target sequence (Q15475 whole entry, looked up): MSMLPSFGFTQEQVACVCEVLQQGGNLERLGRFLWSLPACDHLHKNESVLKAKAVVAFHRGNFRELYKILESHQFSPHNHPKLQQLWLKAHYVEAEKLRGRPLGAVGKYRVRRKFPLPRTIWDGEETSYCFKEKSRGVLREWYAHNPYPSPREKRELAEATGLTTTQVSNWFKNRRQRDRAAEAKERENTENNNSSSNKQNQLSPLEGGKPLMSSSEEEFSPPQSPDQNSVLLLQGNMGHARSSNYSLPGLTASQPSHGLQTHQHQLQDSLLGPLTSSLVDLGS
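GST-Six1 + His-Eya2 (5X stock: 250/500 nM); Tris pH 8.0, 300 mM NaCl, 0.05% BSA, 0.02% Tween 20; GSH donor/Ni acceptor beads; 1 h 37 °C dark; AlphaScreen readout.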
BAZ2B inh = BAZ2B (human) inhibition; AlphaScreen BAZ2B-H3K14Ac peptide displacement; Potency, µM (highest dose often 114 µM), without a hit: at the top dose activity change, negative = inhibition, most hits filed as inhibitors; actives 4.4% (n = 360,000); note: potency is the fitted concentration of half-maximal effect; % is set by controls: 0 for no effect and ±100 for the full control effect; nearly all actives have a fitted effect of over 60% in size
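Protein-peptide AlphaScreen: BAZ2B 50 nM, b-H3K14Ac 50 nM, 1x PBS pH 7.4 + 0.01% Tween-20. Preincubation 30 min RT; cpd 30 min RT (top 110 uM); beads 20 min RT, light-protected.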
JMJD2A Tudor inh = JMJD2A Tudor domain (human) inhibition; O75164; Potency, µM (titrated, usually from 114 µM), inactives show at the highest dose activity change, negative = inhibition, hits mostly inhibitors; AlphaScreen JMJD2A-Tudor / H3K4me3 peptide binding; actives 4.4% (n = 390,000); note: potency is the fitted concentration of half-maximal effect; % is set by controls: 0 for no effect and ±100 for the full control effect; nearly all actives have a fitted effect of over 50% in size
* marks the source's active call; other numbers are inactive results; [ ] = remark or other dose. Unless noted, calls come from the whole dose curve; as a rule, active = well fitted inhibition curve with a large enough effect; inconclusive = small, poorly fitted or top-dose-only effect; inactive = no such curve, though single readings can be large or run the other way.

CC(=O)N(C)c1ccc(NS(=O)(=O)Cc2ccccc2)cc1 was read as CtBP-E1A inh 3.4, HP1b binding inh 11.0%, G9a inh 56.2µM*, Six1-Eya2 inh 1.0, BAZ2B inh 5.8% and JMJD2A Tudor inh -0.8%.
`CC1CC(C)(C)N(C(=O)NC2CCCCC2)c2ccccc21` (centres undefined) gave CtBP-E1A inh 4.5, HP1b binding inh 19.6%, G9a inh -9.0%[59 µM], Six1-Eya2 inh 10.8, BAZ2B inh 7.0% and JMJD2A Tudor inh -12.1%.
Screening O=C(Cn1c(-c2cccs2)cc2cc(Cl)ccc21)N1CCN(c2ccccc2F)CC1 returned HP1b binding inh 1.7%, G9a inh -6.5%[59 µM], BAZ2B inh -1.3% and JMJD2A Tudor inh inconclusive.
CSc1ccc(CNCc2ccco2)cc1 was read as CtBP-E1A inh -0.6, HP1b binding inh 15.6%, G9a inh inconclusive, Six1-Eya2 inh -8.1, BAZ2B inh -30.6% and JMJD2A Tudor inh -17.9%.
Screening COc1ccc(N2CCN(c3c4c(nc5nncn35)CCC4)CC2)cc1 returned HP1b binding inh 10.5%, G9a inh inconclusive, BAZ2B inh -18.4% and JMJD2A Tudor inh -19.5%.
Screening CC1=CC(C)(C)Nc2ccc(Cc3ccc4c(c3)C(C)=CC(C)(C)N4)cc21 returned HP1b binding inh inconclusive, G9a inh 10µM*, Six1-Eya2 inh inconclusive, BAZ2B inh 14.1µM* and JMJD2A Tudor inh 17.8µM*.
Screening COc1ccc(-c2c3c(=O)n(C)c(=O)n(C)c3c3n2-c2ccccc2NC3c2ccco2)cc1 (centres undefined) returned HP1b binding inh 52.5%, G9a inh -26.5%[59 µM], BAZ2B inh -8.5% and JMJD2A Tudor inh -3.0%.
`CCCc1cc(=O)[nH]c(Nc2ccc(C)c(O)c2)n1` gave HP1b binding inh 31.6%, G9a inh inconclusive, BAZ2B inh -8.0% and JMJD2A Tudor inh -10.1%.
For CC1CN(c2oc(-c3ccco3)nc2C#N)CC(C)O1 (centres undefined) the results were CtBP-E1A inh 8.8, HP1b binding inh 4.6%, G9a inh -31.6%, Six1-Eya2 inh 2.4, BAZ2B inh -28.8% and JMJD2A Tudor inh -15.9%.
`CN(CC(=O)Nc1cccc(F)c1)C(=O)c1ccc2c(c1)CC(c1ccccc1)OC2=O` (centres undefined) gave CtBP-E1A inh -21.3, HP1b binding inh -2.0%, G9a inh 14.1µM*, Six1-Eya2 inh -5.3, BAZ2B inh inconclusive and JMJD2A Tudor inh inconclusive.
Screening CCCCNc1cc(Cl)nc(N)n1 returned CtBP-E1A inh 4.6, HP1b binding inh 42.1%, G9a inh -3.4%, Six1-Eya2 inh -4.8, BAZ2B inh -0.6% and JMJD2A Tudor inh 2.8%.
Screening NC(=O)c1c(NC(=S)Nc2ccc(F)cc2)sc2c1CCCC2 returned CtBP-E1A inh -1.8, HP1b binding inh -4.9%, G9a inh 22.4µM*, Six1-Eya2 inh -1.4, BAZ2B inh -21.4% and JMJD2A Tudor inh -3.8%.
For Cc1ccc(N2CCN(c3cc(C)nc4c(-c5ccc(Cl)cc5)c(C)nn34)CC2C)cc1 (centres undefined) the results were HP1b binding inh 45.4%, G9a inh 0.5%[59 µM], BAZ2B inh 10.5% and JMJD2A Tudor inh 8.7%.
For Fc1ccccc1C1c2[nH]c3ccccc3c2CCN1Cc1ccoc1 (centres undefined) the results were CtBP-E1A inh -3.2, HP1b binding inh -22.3%, G9a inh inconclusive, Six1-Eya2 inh -11.1, BAZ2B inh inconclusive and JMJD2A Tudor inh inconclusive.
Cn1nc(C(F)(F)F)c(-c2ccccc2)c1NC(=O)c1nccnc1C(=O)O was read as CtBP-E1A inh -0.3, HP1b binding inh 34.9%, Six1-Eya2 inh -8.9, BAZ2B inh 79.4µM* and JMJD2A Tudor inh inconclusive.
Screening Cc1cccc(NCc2nnc3n2CCCCC3)c1C returned HP1b binding inh 16.7%[57 µM], G9a inh -0.4%[59 µM], BAZ2B inh 1.9% and JMJD2A Tudor inh -21.1%.
CCOc1c(Cl)cc(CNCc2ccncc2)cc1OC was read as CtBP-E1A inh 10.9, HP1b binding inh 32.6%, G9a inh 56.2µM*, Six1-Eya2 inh 6.7, BAZ2B inh -31.8% and JMJD2A Tudor inh -7.5%.
For COc1ccc(/C=N/Nc2cc(N3CCCC3)nc(N3CCCC3)n2)cc1 the results were CtBP-E1A inh -23.2, HP1b binding inh -10.1%, G9a inh 22.4µM*, Six1-Eya2 inh inconclusive, BAZ2B inh inconclusive and JMJD2A Tudor inh inconclusive.
For CCOc1cc(/C=C(\C#N)C(=O)Nc2cccc(C(=O)O)c2)cc(Br)c1OC(=O)c1ccc(OC)cc1 the results were CtBP-E1A inh -11.8, HP1b binding inh inconclusive, G9a inh 56.2µM*, Six1-Eya2 inh -10.3, BAZ2B inh 50.1µM* and JMJD2A Tudor inh 56.2µM*.
`O=[N+]([O-])c1cc([N+](=O)[O-])c(Oc2c(F)cc(F)cc2F)cc1NN1CCCCC1` gave CtBP-E1A inh -19.1, HP1b binding inh inconclusive, G9a inh 50.1µM*, Six1-Eya2 inh -17.2, BAZ2B inh inconclusive and JMJD2A Tudor inh inconclusive.
COc1ccc(Nc2nc3ccccc3nc2NS(=O)(=O)c2cccs2)c(OC)c1 was read as CtBP-E1A inh 2.6, HP1b binding inh 32.5%, G9a inh inconclusive, Six1-Eya2 inh 5.5, BAZ2B inh -14.7% and JMJD2A Tudor inh -19.6%.
`CC1CN(C(=O)CCC(=O)NCc2cccs2)c2ccccc2O1` (centres undefined) gave HP1b binding inh 15.5%, G9a inh -3.3%[59 µM], BAZ2B inh -2.8% and JMJD2A Tudor inh -19.5%.
CN(Cc1cc(Br)cc(Br)c1N)C1CCCCC1 was read as G9a inh -47.0%[2.33 µM].
CCCCC1(C)NC(=S)N2N1C(=S)NC2(C)CCCC (centres undefined) was read as CtBP-E1A inh 12.4, HP1b binding inh inconclusive, G9a inh 1.78µM*, Six1-Eya2 inh 28.5, BAZ2B inh 79.4µM* and JMJD2A Tudor inh 5.62µM*.
Screening O=C(c1nc2ccc(Cl)cn2c1CN1CCCC1)N1CCc2ccccc2C1 returned CtBP-E1A inh -1.8, HP1b binding inh 9.4%, G9a inh 79.4µM*, Six1-Eya2 inh -11.6, BAZ2B inh inconclusive and JMJD2A Tudor inh inconclusive.
For O=C(Nc1nnc(-c2ccco2)s1)C1CCCCC1 the results were CtBP-E1A inh 0.7, HP1b binding inh 58.0%, G9a inh 14.2%[59 µM], Six1-Eya2 inh -1.6, BAZ2B inh 50.1µM* and JMJD2A Tudor inh -28.0%.
